# A selection: hits, their analogues and other compounds. The true share with any hit is near 9%.
# HttQ103 aggreg = qHTS Multiplex Assay to Identify Dual Action Probes in a Cell Model of Huntington: Aggregate Formation (GFP); Potency, µM (top dose mostly 46.1 µM), for the others: at the top dose activity change, negative = inhibition, usual class: inhibitors; PC12 HttQ103-GFP aggregates, Acumen cytometry, 40 h; actives 1.1% (n = 220,000); note: % is set by controls: 0 for no effect and ±100 for the full control effect; nearly all actives have a fitted effect of over 60% in size
#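 PC12 cells with ecdysone-inducible HTT exon1 Q103-GFP, induced by 100 nM tebufenozide, given compounds in a concentration series. GFP aggregates (1–25 um, 6 SD above background) counted in lysates by laser-scanning cytometry, 488 nm excitation.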
# HPGD inh = qHTS Assay for Inhibitors of HPGD (15-Hydroxyprostaglandin Dehydrogenase); purified HPGD, NADH fluorescence kinetic, PGE2 substrate; AID 894, 2007; Potency, µM, without a hit: at the highest dose activity change, negative = inhibition, usual class: inhibitors; actives 4.3% (n = 150,000); active = well fitted inhibition curve with a large enough effect, not every such curve was filed as active; inconclusive = small, poorly fitted or top-dose-only effect, or another doubt; inactive = no such curve, though single readings can be large or run the other way; note: % is set by controls: 0 for no effect and ±100 for the full control effect
#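 NADH formation kinetics: reaction with 30 uM PGE2 and 1 mM NAD+ (final), 20 nM enzyme, Tris-HCl pH 8 with Tween 20, after 15 min compound preincubation at room temperature. Fluorescence change, last versus first of five reads.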
# Lamin A splicing = qHTS Assay for Modulators of Lamin A Splicing | HeLa LMNA splicing GFP/RFP minigene ratio, 48 h | Potency, µM (doses to about 46.1 µM), inactives show at the top dose ratio change, negative = inhibition, hits mostly inhibitors | actives 0.01% (n = 200,000) | AID 1487, 2009; active = well fitted inhibition curve with a large enough effect in the signal ratio, with a control signal flat, not every such curve was filed as active; inconclusive = small, poorly fitted or top-dose-only effect, or effect the other way, or a change in a side signal; the % refers to the signal ratio; note: % is set by controls: 0 for no effect and ±100 for the full control effect
#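 S3 HeLa cells stably expressing lamin A-EGFP splicing minigene plus DsRed2, 600 cells/well, 48 h compound exposure at 37C. Laser-scanning cytometry; analysed as GFP (500-530 nm)/RFP (575-640 nm) total intensity ratio; 0.5% DMSO vehicle.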
# KinaseGlo FLuc = Counterscreen for Luciferase (Kinase-Glo TM) Inhibition; actives 0.28% (n = 200,000); Kinase-Glo luciferase, ATP luminescence, 8 min; Luciferin 4-monooxygenase (Photuris pensylvanica), Q27757; Potency, µM (titrated, usually from 38.3 µM), inactives show at the top dose activity change, negative = inhibition, actives largely listed as inhibitors; AID 1379, 2008; note: % is set by controls: 0 for no effect and ±100 for the full control effect; nearly all actives have a fitted effect of over 60% in size
#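 Kinase-Glo luciferase light output from ATP and luciferin was measured with 10 uM ATP, within the enzyme's linear range. Buffer: 50 mM imidazole pH 7.2, 50 mM KCl, 7 mM MgCl2, 0.01% Tween 20, 0.05% BSA; luminescence read after 8 min at ambient temperature.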
# HTT cytoprotect = qHTS Multiplex Assay to Identify Dual Action Probes in a Cell Model of Huntington: Cytoprotection (ATP) | actives 0.14% (n = 230,000) | PC12 HTT-Q103 induced, cytoprotection, ATP luminescence, 40 h | Potency, µM (series often up to 56.4 µM), without a hit: cytoprotection (ATP increase), usual class: activators | AID 1471, 2008; note: % of control where 0% means no effect; nearly all actives have a fitted effect of over 45% in size
#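 Compounds were screened for protection of PC12 cells against cell death after tebufenozide induction (100 nM final) of mutant Huntingtin exon 1 (Q103) fused to GFP.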
# ALDH1A1 inh = qHTS Assay for Inhibitors of Aldehyde Dehydrogenase 1 (ALDH1A1). Aldehyde dehydrogenase 1A1 (Homo sapiens), P00352. actives 7.3% (n = 220,000). Potency, µM (doses to about 75.3 µM), for the others: top-dose activity, negative = inhibition, hits mostly inhibitors. Purified ALDH1A1, NADH fluorescence, propionaldehyde substrate; active = well fitted inhibition curve with a large enough effect, not every such curve was filed as active; inconclusive = small, poorly fitted or top-dose-only effect, or another doubt; inactive = no such curve, though single readings can be large or run the other way;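 note: plate controls were no enzyme wells and a reference inhibitor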
# Target sequence (P00352 whole entry, looked up): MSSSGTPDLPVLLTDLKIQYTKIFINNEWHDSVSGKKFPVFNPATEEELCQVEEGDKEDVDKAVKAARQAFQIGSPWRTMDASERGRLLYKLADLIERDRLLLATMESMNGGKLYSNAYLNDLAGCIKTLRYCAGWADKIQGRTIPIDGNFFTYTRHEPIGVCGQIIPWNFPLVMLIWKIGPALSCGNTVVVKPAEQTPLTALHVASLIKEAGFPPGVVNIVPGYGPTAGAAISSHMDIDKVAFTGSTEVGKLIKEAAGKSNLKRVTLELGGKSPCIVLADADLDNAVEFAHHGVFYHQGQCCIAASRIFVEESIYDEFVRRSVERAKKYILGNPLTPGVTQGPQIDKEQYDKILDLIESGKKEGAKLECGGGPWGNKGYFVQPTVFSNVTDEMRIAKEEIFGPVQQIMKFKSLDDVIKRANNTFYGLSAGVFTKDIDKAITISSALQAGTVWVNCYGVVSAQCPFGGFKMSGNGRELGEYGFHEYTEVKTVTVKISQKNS
# * marks the source's active call; other numbers are inactive results; ? = inconclusive; nt = no result given; [ ] = another dose, or the depositor's remark. Unless noted, calls come from the whole dose curve; as a rule, active = well fitted curve in the direction sought with a large enough effect; inconclusive = small, poorly fitted or top-dose-only effect, or another doubt; inactive = no such curve, though single readings can be large; an effect the other way counts as inactive or inconclusive. Potency is the fitted concentration of half-maximal effect.
SMILES,HttQ103 aggreg,HPGD inh,Lamin A splicing,KinaseGlo FLuc,HTT cytoprotect,ALDH1A1 inh
O=C(O)CNC(=S)N(Cc1ccccc1)Cc1cccnc1,16%,nt,5%[46 µM],3%,nt,-6%
O=C(O)CC(NC(=O)Cc1ccccc1)c1cc([N+](=O)[O-])ccc1Cl (centres undefined),-5%,nt,?,2%,-18%,-4%
Cn1cnnc1SCC(=O)Nc1ccc2nc(SCc3ccccc3)sc2c1,?,?,11%,2%,-58%,3.5µM*
CN(C)CCNC(C(=O)Nc1cc(Cl)cc(Cl)c1)c1ccccc1 (centres undefined),7%,nt,-6%[46 µM],-3%,-7%,6%
O=C(NC(=O)c1cccc(OC(F)(F)C(F)F)c1)OC1CCS(=O)(=O)C1 (centres undefined),-7%,-6%,-5%,1%,-16%[10 µM],0%
CC1(C)CC(=O)C2=C(C1)N(Cc1ccco1)C(=O)C2(NC(=O)c1ccc(Cl)cc1Cl)C(F)(F)F (centres undefined),-14%,-9%,17%,1%,-7%,2%
C[C@H](NC(=O)c1nc[nH]c1C(=O)NCCCCCNC(=O)OC(C)(C)C)C(=O)OC(C)(C)C,-15%[9.22 µM],nt,nt,nt,-14%[10 µM],-3%
CN(C)c1ccc(C=NCC2COc3ccccc3O2)cc1 (centres undefined),-9%[9.22 µM],nt,1%[46 µM],0%,4%[10 µM],0.56µM*
CCC1(C)Cc2c(sc3nnn(CC(=O)Nc4ccccc4C)c(=O)c23)CO1 (centres undefined),15%,-5%,11%,-1%,5%,1%
COc1c(OC2OC(C(=O)O)C(O)C(O)C2O)cc(O)c2c(=O)cc(-c3ccccc3)oc12 (centres undefined),-25%,?,-8%,-2%,nt,?
Cc1nnc(SCc2ccccc2F)n1NCc1cccs1,19%,32µM*,-5%,3%,-3%,-9%
Cn1c(N)c(C(=O)CCl)c(=O)n(C)c1=O,-1%,-14%,-3%,-5%,-11%,?
CCOc1ccccc1CNS(=O)(=O)c1ccc2[nH]c(=O)sc2c1,13µM*,-22%,?,8%,-10%,?
CC(=O)C1=C(O)C(=O)N(Cc2ccco2)C1c1ccccc1 (centres undefined),-22%,-28%,-2%,0%,-21%,0%
O=C(O)c1c(NC(=O)c2cccc3ccccc23)sc2c1CCC2,11%[9.22 µM],16µM*,-10%,4%,0%,?
Cc1cc(Nc2nnnn2-c2ccccc2)n(-c2ccc(Cl)cc2)n1,16µM*,-16%,?,2%,9%[10 µM],-20%
COC(=O)c1c(NC(=S)Nc2ccc(F)cc2[N+](=O)[O-])sc2c1CCCCC2,15%,nt,6%,nt,20%[10 µM],4µM*
CC(=O)N1CCC2(CC1)C(C#N)=C(N)Oc1n[nH]c(CSc3ccc(C)cc3)c12,8%[9.22 µM],-2%,-7%,-2%,-1%[0.074 µM],10µM*
CCOC(=O)COc1ccc2c(=O)c(-c3ccccc3)coc2c1,-28%[9.22 µM],nt,-12%[46 µM],nt,9%[10 µM],nt
c1ccc(-c2nnc3sc(-c4csc5c4CCCC5)nn23)cc1,?,11µM*,12%,-5%,-18%[10 µM],7.9µM*
Clc1ccc(SCCOCCN2CCc3ccccc3C2)cc1,9%[9.22 µM],nt,-4%[46 µM],1%,-58%,?
Cc1cccc(Nc2nc3c(s2)CCCC3)c1,-7%,-13%,?,-5%,-35%[10 µM],20µM*
CC(=O)Nc1cccc(NC(=O)CSc2nnnn2Cc2ccccc2)c1,8%,-8%,?,-5%,20%,13µM*
O=C(CCCOc1ccc(Cl)cc1)N1CCOCC1,14%,-19%,3%,0%,-4%,3%
C=CCSC1=C(C#N)C2(CCCCC2)C(C#N)C(=O)N1 (centres undefined),-17%,-22%,12%,2%,0%,2.5µM*
